Laboratory results as given in PubChem BioAssay (NCI).
This is part of a sample that, as a whole, favours compounds with a hit. Of some 83,000 tested, about 20% had one in any assay.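 Activity criterion: percent growth below 10, measured after cells in 96-well plates were exposed to a single compound concentration for 48 hours.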 Active and inactive are the calls of the source.

Assays:
Test in all cases: NCI-60 one-dose screen, 48 h (100 = growth as untreated, 0 = no growth, -100 = all killed)
Conditions in all cases: 10 µM
DU-145 prostate = tested on: DU-145 prostate
K-562 leukemia = tested on: K-562 leukemia
MALME-3M melanoma = tested on: MALME-3M melanoma
MDA-MB-231 breast = tested on: MDA-MB-231 breast
RXF 393 renal = tested on: RXF 393 renal
SF-268 CNS = tested on: SF-268 CNS
SF-295 CNS = tested on: SF-295 CNS
SF-539 CNS = tested on: SF-539 CNS
UACC-257 melanoma = tested on: UACC-257 melanoma
M14 melanoma = tested on: M14 melanoma

Measured: growth

CCOC(=O)C1NN(c2ccc(S(N)(=O)=O)cc2)c2nc3nc(-c4cccs4)cc(-c4cccs4)c3c(=O)n21 (stereo not given)
inactive: DU-145 prostate 91.6% | K-562 leukemia 83.3% | MALME-3M melanoma 86.1% | MDA-MB-231 breast 88.8% | RXF 393 renal 51.6% | SF-268 CNS 75% | SF-295 CNS 78.5% | SF-539 CNS 63.1% | UACC-257 melanoma 109% | M14 melanoma 74%

C/C(=C\CSc1ccccc1C(=O)O)CCCC(C)CCCC(C)CCCC(C)C (stereo not given)
inactive: DU-145 prostate 67.1% | K-562 leukemia 36.2% | MALME-3M melanoma 86.4% | MDA-MB-231 breast 75.9% | RXF 393 renal 87.8% | SF-268 CNS 51.5% | SF-295 CNS 40.6% | SF-539 CNS 61.1% | UACC-257 melanoma 80.7% | M14 melanoma 60%

O=c1oc2ccc(-c3ccc(F)cc3F)cc2c(=O)n1-c1ccc(Cl)c(C(F)(F)F)c1
inactive: DU-145 prostate 14.2% | K-562 leukemia 10.1% | SF-268 CNS 12% | M14 melanoma 21.5%
active: MALME-3M melanoma -26.7% | MDA-MB-231 breast -19.8% | RXF 393 renal -14.3% | SF-295 CNS -74% | SF-539 CNS -7.49% | UACC-257 melanoma -5.73%

CC1=C2C(=C[C@@](C)(CO)[C@@H]2O)/C(=N\N)[C@](C)(O)C12CC2
active: DU-145 prostate 1.63% | MALME-3M melanoma -76.2% | MDA-MB-231 breast -21% | RXF 393 renal -90.5% | SF-268 CNS -3.67% | SF-295 CNS -14.8% | SF-539 CNS -75.8% | UACC-257 melanoma -49.4% | M14 melanoma 5.88%
inactive: K-562 leukemia 19.3%

CS(=O)(=O)Nc1ccc(-c2ccc3c(c2)ncn3-c2ccc(NC(=O)Nc3ccc(Br)cc3)cc2)cc1
inactive: DU-145 prostate 29.8% | MDA-MB-231 breast 13.6% | SF-268 CNS 26.4%
active: K-562 leukemia 4.89% | MALME-3M melanoma -20.2% | RXF 393 renal -16.8% | SF-295 CNS -38.3% | SF-539 CNS -34.5% | UACC-257 melanoma -16.9% | M14 melanoma 4.32%

CC1=N/C(=C\c2ccc(N(C)C)cc2)C(=O)N1CCc1ccc(S(N)(=O)=O)cc1
inactive: DU-145 prostate 112% | K-562 leukemia 90.6% | MALME-3M melanoma 93.4% | MDA-MB-231 breast 96.4% | RXF 393 renal 88.9% | SF-268 CNS 102% | SF-295 CNS 99.7% | SF-539 CNS 98% | UACC-257 melanoma 87.1% | M14 melanoma 97.3%

N#Cc1c(NC(=O)c2cccc(C(F)(F)F)c2)sc2c1CCC(O)=C2
inactive: DU-145 prostate 50.1% | K-562 leukemia 14.5% | MALME-3M melanoma 19.3% | MDA-MB-231 breast 39.6% | RXF 393 renal 50.7% | SF-268 CNS 38.6% | SF-295 CNS 35.3% | SF-539 CNS 48.1% | UACC-257 melanoma 30.1% | M14 melanoma 36.8%

O=C(Nc1nc2ccc([N+](=O)[O-])cc2s1)Nc1cc(Cl)ccc1I
active: K-562 leukemia -5.74% | MALME-3M melanoma -41% | MDA-MB-231 breast -37% | RXF 393 renal -44.8% | SF-268 CNS 1.99% | SF-295 CNS -71% | SF-539 CNS -74.3% | UACC-257 melanoma -36.5% | M14 melanoma -52.7%
inactive: DU-145 prostate 17.3%

Clc1ccc(/C=N/Nc2ncnc3sc4c(c23)CCN(Cc2ccccc2)C4)cc1
active: DU-145 prostate 3.38% | K-562 leukemia 1.43% | MALME-3M melanoma -66.9% | MDA-MB-231 breast -65.8% | SF-268 CNS -31.2% | SF-295 CNS -81.6% | SF-539 CNS -87.1% | UACC-257 melanoma -15.5% | M14 melanoma -63.2%
inactive: RXF 393 renal 31.5%

COc1ccsc1/C=N/NC(=O)c1[nH]c2ccc(Br)cc2c1-c1ccccc1
active: K-562 leukemia 1.22% | MDA-MB-231 breast 3.17% | SF-295 CNS -7.83% | SF-539 CNS -18.5% | M14 melanoma 5.95%
inactive: DU-145 prostate 11.7% | MALME-3M melanoma 22.3% | RXF 393 renal 30.8% | SF-268 CNS 17.2% | UACC-257 melanoma 11.4%

COc1ccc2nc(Nc3cccc(NC(=O)c4ccc(CN5CCN(C)CC5)c(C(F)(F)F)c4)c3)ccc2c1
active: DU-145 prostate -32.8% | K-562 leukemia -70.8% | MALME-3M melanoma -91.8% | MDA-MB-231 breast -82.7% | RXF 393 renal -75.7% | SF-268 CNS -55.2% | SF-295 CNS -97.7% | SF-539 CNS -99.8% | UACC-257 melanoma -83.9% | M14 melanoma -50.1%

COc1ccc(C(=O)NC(=S)N2CCN(c3ncnc4c3cnn4-c3ccccc3)CC2)cc1
inactive: DU-145 prostate 79.9% | K-562 leukemia 62.7% | MALME-3M melanoma 57.8% | MDA-MB-231 breast 80.2% | RXF 393 renal 49.9% | SF-268 CNS 63.8% | SF-295 CNS 57.8% | SF-539 CNS 32.3% | UACC-257 melanoma 54.4% | M14 melanoma 63.1%

C=C1CCC2C3(C)COC(c4cccc(F)c4)OC3CCC2(C)C1CC(O)C1=CCOC1=O (stereo not given)
inactive: DU-145 prostate 72.8% | K-562 leukemia 24.1% | MALME-3M melanoma 90.8% | MDA-MB-231 breast 67.5% | RXF 393 renal 57.2% | SF-268 CNS 106% | SF-295 CNS 74.5% | SF-539 CNS 84.8% | UACC-257 melanoma 72.7% | M14 melanoma 61.1%
